Consider 39 compounds from ChEMBL document CHEMBL3433997, “St. Jude Leishmania screening dataset” (2016).

The structures appear in SMILES notation.

In the test the target is Solute carrier family 2, facilitated glucose transporter member 1 (Homo sapiens) (UniProt P11166). The experiment in a line: ST_JUDE_LEISH: Cytotoxicity at 2uM final concentration against transgenic Leishmania Mexicana promastigotes LmGLUT1 that are glucose transport deficient and complemented with the human glucose transporter GLUT1. Activity is measured by DNA content using SYBR green in vitro. Format: functional.
Solute carrier family 2, facilitated glucose transporter member 1 (Homo sapiens), sequence (P11166 whole entry): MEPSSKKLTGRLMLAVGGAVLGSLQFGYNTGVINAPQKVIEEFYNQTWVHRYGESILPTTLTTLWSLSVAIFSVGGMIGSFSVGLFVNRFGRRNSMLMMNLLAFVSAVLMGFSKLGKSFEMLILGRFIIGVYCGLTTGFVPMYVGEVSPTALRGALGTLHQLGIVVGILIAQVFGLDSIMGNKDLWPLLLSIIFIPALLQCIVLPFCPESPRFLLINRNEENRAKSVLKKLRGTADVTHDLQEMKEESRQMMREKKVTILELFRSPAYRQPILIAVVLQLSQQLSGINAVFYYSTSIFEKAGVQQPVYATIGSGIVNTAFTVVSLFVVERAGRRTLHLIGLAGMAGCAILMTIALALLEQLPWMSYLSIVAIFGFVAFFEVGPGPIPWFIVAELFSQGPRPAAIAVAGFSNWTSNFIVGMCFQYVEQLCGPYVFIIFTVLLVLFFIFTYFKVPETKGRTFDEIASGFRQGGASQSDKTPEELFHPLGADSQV
One may read the inhibition as the relative decrease from the control value, in per cent. `COc1ccc2nc(C)cc(N/N=C/c3ccc([N+](=O)[O-])o3)c2c1`: the inhibition came to 3.7%.
Consider `CNC(=O)c1ccccc1Nc1nc(Nc2ccc(C(=O)O)cc2)ncc1Cl`, for which the inhibition was -1.75%.
Regarding `CC(C)C[C@H](Nc1ccnc(NCC2CCCCC2)n1)C(=O)NCCOc1ccccc1`, the inhibition was determined as 2.57%.
In the case of `CC[C@H](C)CNC(=O)c1ccnc(-c2ccc(CNC3Cc4ccccc4C3)cc2)c1` it was 0.15%.
As to `COc1ccc(CNCc2ccc(-c3ccc(CNCCc4ccccc4)cn3)cc2)cn1`, the inhibition was 0.68%.
As for `O=C(Nc1ccc(-c2nc3ccccc3[nH]2)cc1)C1CCCN(CC2CC2)C1` (centres undefined), the inhibition turned out to be 12.9%.
For `c1cc(CN2CCN(CCN3CCOCC3)CC2)cc(-c2cccc(-c3nc4ccccc4[nH]3)c2)c1`, the inhibition is -0.34%.
For `CCOC(=O)c1cnc2c(C(F)(F)F)cccc2c1Nc1ccc(O)cc1`, the inhibition amounted to 10.8%.
In the case of `CN1CCN(Cc2ccc(-c3cc4c(Nc5ccc(OCc6cccc(F)c6)c(Cl)c5)ncnc4s3)[nH]2)CC1` it was 12.7%.
Take `COc1ccc2[nH]ccc(=NN=Cc3cccc(F)c3)c2c1`: the inhibition turned out to be 1.01%.
With `CCOc1cc(O)c(-c2nc(N)ncc2-c2ccc3c(c2)OCCO3)cc1CC`, the inhibition was determined as 9.25%.
As for `O=C(NC1CCCCC1)N(Cc1cccc(-c2cccc(CNC3CCCC3)c2)c1)C1CCN(Cc2ccccc2)CC1`, the inhibition is 8.95%.
Then `Cc1[nH]c(C)c(-c2ccc(-c3ccc(OC(F)(F)F)cc3)cc2)c(=O)c1Br`, with 2.4%; and `CS(=O)(=O)c1cccc(-c2cnc3[nH]cc(-c4cccc(CCN)c4)c3c2)c1`, with 4.65%.
`Clc1cc(Nc2ccnc3ccc(Br)cc23)ccc1Oc1ccc2ccccc2c1Cl`: the inhibition is 2.41%.
Turning to `O=C(NCc1ccccc1)C1Cc2c([nH]c3ccc(Br)cc23)C2(CCN(Cc3ccccc3)CC2)N1` (centres undefined), the inhibition was 2.61%.
In the case of `Fc1ccc2[nH]c(-c3ccc(-c4ccc(CNCCN5CCNCC5)cc4)cc3)nc2c1` it was -0.25%; in that of `CCn1cc(C=C2Oc3c(ccc(O)c3CN3CCCCC3C)C2=O)c2ccccc21` (centres undefined), 4.31%.
In the case of `CC1(C)NC(=N)N=C(NOCC=Cc2ccccc2)N1`, the inhibition was 3.05%.
In the case of `Cc1ccc(NC(=O)c2ccc(Cl)cc2)cc1-c1ccc(C(=O)Nc2ccncc2)cc1`, the inhibition is -1.61%.
Then `O=C(Nc1ccc(C(F)(F)F)cc1)c1cccc(S(=O)(=O)NCC2CCCN(CC3CCCCC3)C2)c1` (centres undefined), with 5.71%; and `O=C(c1ccc([N+](=O)[O-])o1)N1CCN(c2nc3c(F)cc(F)cc3s2)CC1`, with 21%; and `COCCNC(=O)C1CCN(C(c2ccc(Cl)cc2)c2ccc(Cl)cc2)CC1`, with 7.23%.
Turning to `CCN(CC)CCOc1ccc(C(O)(C#CC(O)(c2ccccc2)c2ccc(OCCN(CC)CC)cc2)c2ccccc2)cc1` (centres undefined), the inhibition was -1.1%.
Regarding `CC(CN(C)C)C(=O)Nc1ccc(-c2ccc(-c3nc4ccccc4[nH]3)cc2)cc1` (centres undefined), the inhibition stood at 3.03%.
In the case of `NC1=NC(c2ccccc2)(c2ccccc2)C(=O)N1CCOc1ccccc1`, the inhibition was found to be 1.06%.
For `CCN1CCN(c2cc(C)c3cc(NC(=O)c4ccc([N+](=O)[O-])c(C)c4)ccc3n2)CC1`, the inhibition is 3.68%.
`CCOC(=O)c1c(CN(CC)CC)n(-c2ccccc2)c2cc(Br)c(O)cc12`: the inhibition was found to be 2.14%.
Turning to `CC(C)c1cn2c3c(cc(C(=O)N[C@@H](Cc4ccccc4)[C@H](O)CNC4CCOCC4)cc13)N(C)S(=O)(=O)CC2`, the inhibition came to 3.12%.
On to `CC(C)OCCCNC(=O)c1nc(-c2cccc(C(F)(F)F)c2)sc1C(C)C`, for which the inhibition amounted to 3.62%.
Turning to `Nc1nccc2ccc(OC3CCCCC3)cc12`, the inhibition worked out at 0.26%.
`Cc1ccc(Nc2nnc(SCC(=O)Nc3ccc(CN4CCCC4)cc3)s2)cc1`: the inhibition was found to be 0.83%.
Then `Cc1cccc(Cn2ccc3c(N)nc(N)nc32)c1`, with 4.57%; and `O=C(NCCCCCN1CCC(c2c[nH]c3ccccc23)CC1)Nc1cccc(C(F)(F)F)c1`, with -1.78%; and `CN1CCN(c2nsc3ccc(-c4ccc(NC(=O)Nc5ccccc5)cc4)cc23)CC1`, with 2.28%.
As for `CC(C)C(=O)NC(Nc1ccc([N+](=O)[O-])cc1)C(Cl)(Cl)Cl` (centres undefined), the inhibition was 3.83%.
For the compound `COC(=O)c1noc(C)c1I`, the inhibition was 0.86%.
On to `COc1ccc(CCC(C)N2CC(N)C(c3cn(C)c4cnccc34)C2)cc1` (centres undefined), for which the inhibition is 9.7%.
Regarding `NC(=O)c1cc2nc(Nc3ccc(F)cc3)nc(Nc3ccc(S(N)(=O)=O)cc3)c2[nH]1`, the inhibition came to 1.3%.
